Experimental data taken from the supplement of paper PMC10011410.
± gives the standard deviation of the averaged measurements.

Test system: AmpC beta-lactamase (E. coli)
Assay: AmpC inhibition relative to DMSO; higher = more inhibition
Experimental: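 Aggregation counter-screen: inhibition of E. coli AmpC beta-lactamase (5 nM, nitrocefin substrate, 50 mM sodium phosphate pH 7.0, RT, 5 min) by KAT inhibitors at 4, 11, 33 and 100 uM, with or without 0.01% Triton X-100. Percent inhibition is relative to DMSO controls. Four technical replicates.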

[1] = 4 µM, detergent: 0.01% Triton X-100
[2] = 11 µM, detergent: 0.01% Triton X-100
[3] = 33 µM, detergent: 0.01% Triton X-100
[4] = 100 µM, detergent: 0.01% Triton X-100
[5] = 100 µM, detergent: no detergent

| SMILES | AmpC inhibition [1] [%] | AmpC inhibition (4 µM, detergent: no detergent) [%] | AmpC inhibition [2] [%] | AmpC inhibition (11 µM, detergent: no detergent) [%] | AmpC inhibition [3] [%] | AmpC inhibition (33 µM, detergent: no detergent) [%] | AmpC inhibition [4] [%] | AmpC inhibition [5] [%] |
| --- | --- | --- | --- | --- | --- | --- | --- | --- |
| c1cc(SSc2ccns2)sn1 | 7.81 ± 8.7 | -0.684 ± 6.7 | 6.83 ± 7.1 | 5.01 ± 6.3 | 7.13 ± 7.9 | 3.34 ± 12 | 9.28 ± 4 | 11 ± 4.2 |
| ClC1=CC=C(C2=CSC(N/N=C3CCCC/3)=N2)C=C1 | 5.11 ± 3.4 | 11.8 ± 4.8 | 4.35 ± 2.1 | 6.62 ± 2.3 | 1.83 ± 7 | 14.2 ± 9 | 7.09 ± 4.1 | 1.99 ± 3.6 |
| C=C(C)[C@@H](CC=C(C)C)C[C@@]12C[C@@H](CC=C(C)C)C(C)(C)[C@@](CC=C(C)C)(C(=O)/C(=C(\O)c3ccc(O)c(O)c3)C1=O)C2=O | 13.6 ± 17 | 0.481 ± 8.4 | -2 ± 19 | 17.9 ± 7.4 | 5.26 ± 8.2 | 63 ± 4.7 | -8.29 ± 6.4 | 97.95 ± 0.64 |
| O=C1/C(=C/c2ccc(O)c(Br)c2)CCC/C1=C\c1ccc(O)c(Br)c1 | 4.59 ± 5 | 7.44 ± 6.5 | 9.28 ± 8.5 | 55.4 ± 9.9 | 5.98 ± 3.4 | 78.6 ± 1.3 | -4.62 ± 5.8 | 81.8 ± 1.7 |
| COc1cc(/C=C/c2cc(/C=C/c3ccc(O)c(OC)c3)n(-c3ccc(C(=O)[O-])cc3)n2)ccc1O.[Na+] | 1.31 ± 3 | -4.8 ± 14 | 2.98 ± 1.9 | -29.6 ± 5.8 | 4.87 ± 2.2 | -38.3 ± 23 | 2.96 ± 6 | -2.93 ± 15 |
